Reference: PubChem BioAssay AID2241 (Broad Institute, 2010)
In all, about 21,000 compounds went through this assay and about 110 (0.52%) were called active.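 Rule for the calls: active = most replicate scores above 10, or exactly half above 10 with mean activity above 10; inconclusive = mean activity below 10 while half the replicates exceed 10; inactive = most replicate scores below 10.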 For the sample, actives were picked, then their nearest neighbours and some compounds at random.

Assay: caspase activation in A1-primed MEFs – cell-based, CaspaseGlo luminescence, A1 inhibitor project, primary screen (AID 2241);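 note: effector caspase 3 and 7 activity cleaving a DEVD luciferin substrate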
Conditions: MEF A1-2A-BIM cells, caspase-Glo luminescence, 3 h; stronger effect = higher value; percent of clofoctol signal, DMSO as zero; concentration not given here

| SMILES | caspase activation |
| --- | --- |
| NC(=O)c1nnc2cc(-c3ccccc3)nn2c1N | -5.53% (inactive) |
| O=C(NCN1CCCCC1)C12CC3CC(CC(C3)C1)C2 | 0.282% (inactive) |
| CCN1C(=O)c2cccc3c(NC(=S)NC(=O)c4ccccc4)ccc1c23 | 11.5% (active) |
| O=C(c1ccccc1)C(CC(=O)N1CCOCC1)c1ccccc1 (stereo not drawn) | 0.00844% (inactive) |
| C[C@@H]1CN([C@H](C)CO)C(=O)c2cc(NC(=O)Nc3ccccc3)ccc2O[C@H]1CN(C)S(=O)(=O)c1ccc(F)cc1 | -0.342% (inactive) |
| CCC(CC)NC(=O)C1c2ccccc2Oc2ccccc21 | 0.418% (inactive) |
| CCCOC(=O)c1cc2ccccc2oc1=O | -1.82% (inactive) |
| Cc1noc(C)c1S(=O)(=O)Nc1ccc2c(c1)C(=O)N([C@@H](C)CO)C[C@H](C)[C@H](CN(C)C(=O)Nc1ccc(C(F)(F)F)cc1)O2 | -0.257% (inactive) |
| O=C(NCc1ccc2c(c1)OCO2)c1sc(=S)n2c1[nH]c(=O)c1ccccc12 | -0.669% (inactive) |
| COC(=O)c1c(C)c(=O)[nH]c2ccccc12 | 0.776% (inactive) |
| COc1cc(C2c3c(cc(OC)c(O)c3OC)CC(CO[C@@H]3O[C@H](CO)[C@@H](O)[C@H](O)[C@H]3O)C2CO)cc(OC)c1O (stereo partly drawn) | -0.412% (inactive) |
| COc1ccc(S(=O)(=O)N(C)C[C@H]2Oc3ccc(NC(=O)Nc4c(C)noc4C)cc3C(=O)N([C@H](C)CO)C[C@H]2C)cc1 | -0.141% (inactive) |
| O=C(Nc1ccccc1)Nc1ccc(C2SCCS2)cc1 | -6.29% (inactive) |
| FC(F)(F)c1ccnc(Oc2ccc(C3=NCCS3)cc2)c1 | -5.95% (inactive) |
| C[C@@H]1CN([C@@H](C)CO)C(=O)c2cc(NC(=O)Nc3ccc(F)cc3)ccc2O[C@H]1CN(C)CC1CCCCC1 | 0.271% (inactive) |
| S=C(Nc1cccc(Cl)c1)NC1CCSc2ccc(Cl)cc21 (stereo not drawn) | 1.82% (inactive) |
| CC(C)CC1NC(=O)N(c2ccccc2)C1=O (stereo not drawn) | 0.301% (inactive) |
| CCOC(=O)N1CCC(NC(=O)NCc2noc3ccccc23)CC1 | 0.501% (inactive) |
| c1ccc(-c2nc3ccccc3o2)cc1 | -5.88% (inactive) |
| COc1ccc(S(=O)(=O)Nc2ccc3c(c2)C(=O)N([C@H](C)CO)C[C@H](C)[C@H](CN(C)S(=O)(=O)c2ccc(Cl)cc2)O3)cc1 | 0.103% (inactive) |
| COc1ccc(NC(=O)N(C)C[C@H]2Oc3ccc(NS(=O)(=O)c4cccs4)cc3C(=O)N([C@@H](C)CO)C[C@H]2C)cc1 | 0.747% (inactive) |
| C=CCn1c2ccccc2c2nnc(SCCCC(=O)c3ccc(F)cc3)nc21 | -0.988% (inactive) |
| COc1ccc(S(=O)(=O)Nc2ccc3c(c2)C(=O)N([C@H](C)CO)C[C@@H](C)[C@H](CN(C)C(=O)Nc2ccc4c(c2)OCO4)O3)cc1 | 0.103% (inactive) |
| CCCNC(=O)c1ccc2c(c1)N(Cc1ccc(F)cc1)CCS2 | -0.988% (inactive) |
| C[C@H]1CN([C@@H](C)CO)C(=O)c2cc(NC(=O)C3CC3)ccc2O[C@@H]1CN(C)Cc1ccc(Oc2ccccc2)cc1 | 0.539% (inactive) |
| C[C@@H]1CN([C@H](C)CO)C(=O)c2cc(NC(=O)C3CCCCC3)ccc2O[C@@H]1CN(C)CC1CCCCC1 | 0.287% (inactive) |

| SMILES | caspase activation |
| --- | --- |
| O=C(COC(=O)c1cc2ccccc2oc1=O)c1ccccc1 | -0.224% (inactive) |
| CC1=C(Cc2ccc(OC(=O)c3ccccc3)cc2)C(=O)C(C(C)C)CC1 (stereo not drawn) | 0.579% (inactive) |
| CC1(C)CC(=O)C(C=NCc2cccnc2)=C(O)C1 | 1.24% (inactive) |
| CCOC(=O)c1c(C)n(O)c2ccc3nonc3c12 | -0.716% (inactive) |
| Cc1ccc(O)c(C(C)(C)C)c1 | -0.605% (inactive) |
| C[C@H]1CN([C@@H](C)CO)C(=O)c2cc(NS(C)(=O)=O)ccc2O[C@@H]1CN(C)S(=O)(=O)c1ccc(Cl)cc1 | -0.347% (inactive) |
| O=C(NCSc1nc2ccccc2s1)c1ccco1 | 0.614% (inactive) |
| COc1ccccc1C(=O)N/C(=C\c1ccccc1)C(=O)N1CCOCC1 | -0.546% (inactive) |
| C/C=C(/C)C(=O)O[C@H]1CC(C)(C)C[C@H]2C3=CCC4[C@@]5(C)CC[C@H](O[C@@H]6O[C@H](C(=O)O)[C@@H](O[C@@H]7O[C@H](CO)[C@H](O)[C@H](O)[C@H]7O[C@@H]7O[C@H](CO)[C@@H](O)[C@H](O)[C@H]7O)[C@H](O)[C@H]6O[C@@H]6O[C@@H](C)[C@H](O)[C@@H](O)[C@H]6O)C(C)(C)C5CC[C@@]4(C)[C@]3(C)[C@@H](O)[C@@H](O)[C@@]12CO (stereo partly drawn) | -2.44% (inactive) |
| COc1cc(C=Nc2ccc(Cl)cc2)ccc1OC(=O)/C=C/c1cccs1 | -0.187% (inactive) |
| CCSC1=C(C#N)C(=O)NCS1 | 0.116% (inactive) |
| CCOc1ccc2c(c1)sc(=NC(=O)c1cc3ccccc3cc1OC)n2C | 1.85% (inactive) |
| Cc1ccc(-c2nc(Nc3ccccc3F)sc2C)cc1 | -0.917% (inactive) |
| Cc1ccc(SCC(=O)Nc2nncs2)cc1 | -1.27% (inactive) |
| CC1CCN(C(=O)Cn2cnc3c(cnn3-c3ccccc3)c2=O)CC1 | -0.191% (inactive) |
| O=C(c1cccc(Cl)c1)N(Cc1ccccc1)Cc1ccccc1 | -0.527% (inactive) |
| Clc1ccc(N2CCCCCCC2)nn1 | 0.981% (inactive) |
| CCOC(=O)c1cnc2cc(C(F)(F)F)ccc2c1N1CCCCCC1 | 0.00836% (inactive) |
| CC(C)OC(=O)C1=c2s/c(=C\c3cccnc3)c(=O)n2C(N)=C(C#N)C1c1cccnc1 (stereo not drawn) | -0.566% (inactive) |
| C[C@@H]1CN([C@@H](C)CO)C(=O)c2cc(NS(=O)(=O)c3ccccc3)ccc2O[C@H]1CN(C)CC1CCCCC1 | -0.065% (inactive) |
| CC(=O)Nc1ccc(S(=O)(=O)CCO)cc1 | 2.64% (inactive) |
| NC(=S)c1nc(-c2ccccc2)oc1N | -1.84% (inactive) |
| CC1(C)CC(=O)C=C(Nc2ccccc2)C1 | 0.527% (inactive) |
| O=C(c1nc2ncccn2n1)N(Cc1ccccc1)Cc1ccccc1 | -0.322% (inactive) |
| CNC(=O)CSc1nc2ccccc2[nH]1 | 0.45% (inactive) |
| NC(=O)N1CCc2ccccc21 | 0.412% (inactive) |

| SMILES | caspase activation |
| --- | --- |
| COc1cccc(NC(=O)c2cc3c(s2)-c2c(C)cccc2OC3)c1 | -5.23% (inactive) |
| Cc1ccc(S(=O)(=O)Nc2ccc3oc(C)c(C(=O)NN)c3c2)cc1 | 0.426% (inactive) |
| COc1nnc(-c2ccc(C)c(S(=O)(=O)N(C)C)c2)c2ccccc12 | 0.109% (inactive) |
| C[C@@H]1CN([C@H](C)CO)C(=O)c2cc(NC(=O)c3ccncc3)ccc2O[C@H]1CN(C)Cc1ccc(Oc2ccccc2)cc1 | -0.569% (inactive) |
| COc1ccc(NC(=O)N(C)C[C@H]2Oc3ccc(NS(=O)(=O)c4ccc(F)cc4)cc3C(=O)N([C@@H](C)CO)C[C@@H]2C)cc1 | -0.29% (inactive) |
| Cc1cc(C)c(N=c2scc(C)n2Cc2ccccc2)c(C)c1 | 0.564% (inactive) |
| CC(=O)N1N=C(c2ccccc2)OC1c1cccnc1 (stereo not drawn) | -0.213% (inactive) |
| Cc1noc(C)c1NC(=O)N(C)C[C@@H]1Oc2ccc(NS(C)(=O)=O)cc2C(=O)N([C@H](C)CO)C[C@@H]1C | -0.083% (inactive) |
| O=C(/C=C/c1ccccc1)c1ccc(O[C@@H]2O[C@H](CO)[C@@H](O)[C@H](O)[C@H]2O)cc1O | -0.127% (inactive) |
| CC1(C)Cc2c(sc3ncn4nc(COc5ccc(Cl)cc5)nc4c23)C(C)(C)N1 | 0.338% (inactive) |
| C=C1C(=O)O[C@@H]2[C@H]3C(CO)=CC(=O)C3=C(C)C[C@H](OC(=O)Cc3ccc(O)cc3)[C@@H]12 | -0.373% (inactive) |
| CN1C(=O)C(Cc2ccccc2)(Cc2ccccc2)c2ccccc21 | -0.527% (inactive) |
| COc1cc(C2OC(c3ccc(O)c(OC)c3)C(C)(O)C2C)ccc1O (stereo not drawn) | 0.0643% (inactive) |
| Cn1c(C(=O)NC2CCCC2)cc2oc3ccccc3c21 | -1.2% (inactive) |
| OC(c1nc2ccccc2[nH]1)C(O)C(O)C(O)c1nc2ccccc2[nH]1 (stereo not drawn) | 0.0552% (inactive) |
| C[C@@H]1CN([C@@H](C)CO)C(=O)c2cc(NC(=O)c3ccncc3)ccc2O[C@H]1CN(C)S(=O)(=O)c1ccc(Cl)cc1 | -0.107% (inactive) |
| O=C(CSc1nc2ccccc2o1)Nc1ccccn1 | -3.01% (inactive) |
| CCC(=O)c1ccc(OC(=O)C2c3ccccc3Oc3ccccc32)cc1 | -0.0959% (inactive) |
| C[C@@H]1CN([C@@H](C)CO)C(=O)c2cc(NS(=O)(=O)c3ccccc3)ccc2O[C@H]1CN(C)S(=O)(=O)c1ccc(Cl)cc1 | 0.207% (inactive) |
| CC1CCC(C(C)C)C(=O)/C1=C\c1ccc(NC(=O)CCC(=O)O)cc1 (stereo not drawn) | -1.52% (inactive) |
| Cc1cccc(N2CCN(C(=O)CCn3c(=S)[nH]c4cc5c(cc4c3=O)OCO5)CC2)c1C | -1.1% (inactive) |
| Cc1cc(-c2cccs2)c2c(N)c(C(=O)c3ccccc3)sc2n1 | 1.1% (inactive) |
| CCN(CC)C(=S)SCc1nc(N)nc(Nc2ccccc2)n1 | 0.133% (inactive) |
| Cc1nc2ccccn2c1-c1ccnc(SCC(=O)c2ccc(Cl)cc2)n1 | 2.75% (inactive) |
| O=C(CC1SC(=NC2CC3C=CC2C3)NC1=O)Nc1ccccc1Cl (stereo not drawn) | 0.103% (inactive) |
| COc1ccc(-c2cc(C(F)(F)F)nc(SCC(=O)N3CCCCCC3)n2)cc1OC | -1.22% (inactive) |
